Data on 101 molecules can be found in PubChem BioAssay AID1209 (Sanford-Burnham Center for Chemical Genomics, 2008).

Hit rate of the full screen: of about 190,000 compounds, about 810 (0.43%) were called active. This excerpt belongs to a sample that is enriched for actives. Unmarked numbers belong to inactive results. No stated cut-off is given here; in the data, active means inhibition above about 50%; inactive means the rest.

Sequence of Mannose-6-phosphate isomerase (Homo sapiens) (P34949 whole entry, looked up): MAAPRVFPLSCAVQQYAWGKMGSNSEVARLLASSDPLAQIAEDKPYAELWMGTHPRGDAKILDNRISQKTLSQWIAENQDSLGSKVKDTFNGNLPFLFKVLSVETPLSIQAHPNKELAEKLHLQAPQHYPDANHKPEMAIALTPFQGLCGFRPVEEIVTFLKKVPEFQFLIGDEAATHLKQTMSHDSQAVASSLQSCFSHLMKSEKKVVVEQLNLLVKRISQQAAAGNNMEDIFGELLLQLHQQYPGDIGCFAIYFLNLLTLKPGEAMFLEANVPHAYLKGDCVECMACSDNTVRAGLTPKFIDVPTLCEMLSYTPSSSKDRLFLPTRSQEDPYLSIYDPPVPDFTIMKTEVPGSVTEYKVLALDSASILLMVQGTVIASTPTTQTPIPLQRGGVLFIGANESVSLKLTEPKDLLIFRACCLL

The assay has as its target Mannose-6-phosphate isomerase (Homo sapiens) (UniProt P34949). In words: inhibitors of human PMI, primary screen, biochemical, fluorescence intensity, coupled assay (AID 1209).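 Further: plate controls were DMSO vehicle for no effect and wells lacking substrate for full effect.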 The conditions noted are these: purified PMI enzyme, at 20 µM, active compounds read high.
As to `CC1CCCN(Cc2c(O)ccc3c(=O)c(-c4nc5ccccc5s4)c(N)oc23)C1` (stereo unspecified), the inhibition – broadly, the change of the read-out against control, counted positive when it falls – is 6.9%.
As for `O=C(c1ccco1)N1CCN(c2nc(-c3ccc(F)cc3)cs2)CC1`, the inhibition was 5.4%.
The same measure for `CN(C)CCC(=O)c1cccc(Br)c1`: 24%; for `CCOc1cc(C2NC(=O)NC(c3ccccc3)=C2C(C)=O)ccc1OC(C)=O` (stereo unspecified): 7%; for `COCc1[nH]nc2c1C(c1ccc(OC)cc1)C(C#N)=C(N)O2` (stereo unspecified): 21.3%.
Then `COc1ccc(NC(=S)Nc2ccc3nc(C)c(C)nc3c2)cc1`, with 45%; and `Cc1ccc2cc(N)ccc2n1`, with 45.2%.
The same measure for `COc1ccc2nc(S(=O)Cc3ncc(C)c(OC)c3C)[nH]c2c1` (stereo unspecified): 72.5% (active).
Turning to `COC(=O)[C@@H](NC(=O)N(C1CCCCC1)C1CCCCC1)C(C)C`, the inhibition is -2.2%.
The same measure for `O=c1cc(-c2ccccc2Cl)oc2cccc(O)c12`: -9.9%.
Consider `COC(=O)c1c(NC(=O)C2CC=CCC2C(=O)O)sc(C(N)=O)c1C` (stereo unspecified), for which the inhibition is 7.3%.
For the molecule `Cc1cc(=O)c2c(O)c(O)ccc2o1`, the inhibition is 77.7% (active).
The same measure for `COC(=O)c1nc2ccc(N3CCOCC3)cc2c(C)c1C(=O)OC`: 23.5%.
Then `Oc1ccc2ccccc2c1/C=N/c1nccs1`, with 39.6%.
The same measure for `CC(C)CN=Cc1c(O)c([N+](=O)[O-])cc2oc3c(c12)CCCC3`: 53.1% (active).
As for `C[n+]1ccccc1C1CCCC/C1=N\Nc1ccc([N+](=O)[O-])cc1[N+](=O)[O-]` (stereo unspecified), the inhibition was -5.6%.
For the molecule `Cc1noc(NS(=O)(=O)c2ccc(NC(=O)C34CC5CC(C3)CC(n3cnc(Br)n3)(C5)C4)cc2)c1C`, the inhibition was 0.3%.
Turning to `COCCN=c1scc(-c2cccs2)n1/N=C/c1ccc(O)c(O)c1O`, the inhibition was 68.4% (active).
In the case of `COC(=O)c1ccc(CSc2nnc(C)s2)cc1`, the inhibition is 8.5%.
Then `CC(C)CN(CC(C)C)S(=O)(=O)N1CCC(C(=O)NCc2cccnc2)CC1`, with 55.2% (active).
The same measure for `COc1ccc(N(C)C(=O)Nc2ccc3nsnc3c2)cc1`: 58.7% (active).
On to `CC1=C(C)C(=O)C(CCCCC#CCCCC#CCO)=C(C)C1=O`, for which the inhibition was -13.9%.
Then `CN1C(=O)/C(=C/C=C2/CCCN2C)N(C)C1=S`, with 35.8%; and `CC1(C)CC(N2CCCC2)=CC(=[N+]2CCCCC2)C1`, with 12.6%.
Then `CN(C)/C=C1/Oc2c(ccc3ccccc23)C1=O`, with 21.5%; and `COc1ccc(N(CC(=O)Nc2ccc3c(c2)OCO3)S(C)(=O)=O)c(OC)c1`, with -4.4%.
Then `COc1ccc(OC)c(C2CC(=O)N3CN(c4ccccc4)CSC3=C2C#N)c1` (stereo unspecified), with 2.2%.
With `CCOC(=O)N1CCC(NC(=O)CCC(=O)N2CC(C)Oc3ccc(Cl)cc32)CC1` (stereo unspecified), the inhibition was 19.2%.
For the molecule `Oc1cccc(/C=N/NC(=S)NCCN2CCOCC2)c1O`, the inhibition is 66.9% (active).
The same measure for `O=C(CNS(=O)(=O)c1cccs1)Nc1ccc2c(c1)OCCO2`: 9.1%; for `N#Cc1cc(N)ccc1Sc1ccccc1`: 4.7%.
Regarding `C/C=C/C(=O)N1c2ccccc2C(C)=CC1(C)C`, the inhibition was -2.5%.
Then `CCn1c(SCC(=O)c2ccc(CNC(C)=O)o2)nnc1-c1cccs1`, with -9%; and `COc1cc(C2C3=C(CC(C)(C)CC3=O)OC3=C2C(=O)CC(C)(C)C3)cc([N+](=O)[O-])c1O`, with 0.1%.
Then `Cc1cc(NC(=O)NC2(C(F)(F)F)Oc3ccc(Cl)cc3O2)no1` (stereo unspecified), with 52% (active); and `COc1ccc2c(c1)CC/C(=C\Nc1ccc3c(c1)OCO3)C2=O`, with 89.9% (active).
For `COCCCNC(=O)CCC(=O)NNc1nc2ccccc2c2nc(C)nn12`, the inhibition was -1.5%.
With `CCC(Sc1nc2ncnc(N)c2[nH]1)C(=O)O` (stereo unspecified), the inhibition was 64.8% (active).
On to `COc1ccc(Cc2noc(-c3ccc(OC)c(OC)c3)n2)cc1OC`, for which the inhibition is 1.8%.
In the case of `Cc1nn(-c2nc3ccccc3n2Cc2ccccc2)c2c1C(=O)CC(C)(C)C2`, the inhibition is 24.7%.
Consider `C/C(=N\O)C(=O)NCCN1CCCCC1`, for which the inhibition was 1.5%.
For `CCc1ccc2nc(NC(=O)Cn3cnc4ccccc4c3=O)sc2c1`, the inhibition was -4%.
Take `CCOc1ccc(N2C(=O)CC(N(CCc3ccc(OC)c(OC)c3)C(=S)Nc3ccccc3)C2=O)cc1` (stereo unspecified): the inhibition is 19.8%.
As to `CC(=O)c1nnn(-c2ccc([N+](=O)[O-])cc2C)c1C`, the inhibition is -15.2%.
Regarding `O=C(CC1CCCCC1)OCn1nnc2ccccc2c1=O`, the inhibition is -0.7%.
The same measure for `CCCCNC(c1ccccc1)c1ccncc1` (stereo unspecified): 6.1%; for `CC(=O)Nc1nc(SCCCc2ccccc2)n[nH]1`: -3.1%.
Then `COc1ccc2c(C#N)c3ccccn3c2c1`, with 39.7%; and `COC(=O)C1=C(C)N(Cc2ccco2)C(=O)/C1=C\c1ccc(N(C)C)cc1`, with 63.9% (active); and `COc1cc2nc(CN(C)Cc3ccc(Cl)cc3)[nH]c(=O)c2cc1OC`, with 5.6%.
Then `O=C(C1CCC(C(=O)N2CCc3ccccc32)CC1)N1CCc2ccccc21` (stereo unspecified), with 3.2%; and `CC(=O)NC1C(=O)N=C(SCC(=O)NC2CCCCC2)NC1=O` (stereo unspecified), with -8.4%.
On to `Cc1cc([N+](=O)[O-])nn1CCCC(=O)Nc1sc2c(c1C(N)=O)CCCC2`, for which the inhibition is 53% (active).
In the case of `CC(=O)N1c2ccccc2C(C)(C)C2CCC(C)CC21` (stereo unspecified), the inhibition was 0.8%.
Then `CCN1C(=O)C(CC(=O)Nc2ccc(OC)cc2)N(CCc2ccc(OC)cc2)C1=S` (stereo unspecified), with -4.1%; and `Cc1ccc(C)c(NC(=S)N(Cc2ccc(Cl)cc2)Cc2ccc(C(=O)O)cc2)c1`, with -4.3%; and `CC(C)(CO)NC(=O)CC1C(=O)NCCN1CC(c1ccccc1)c1ccccc1` (stereo unspecified), with -1.4%.
For `COc1cccc(N(C(=O)Cn2nnc3ccccc32)C(C(=O)NCc2ccco2)c2cccnc2)c1` (stereo unspecified), the inhibition is 1.5%.
The same measure for `Cc1ccc(C(=O)CSc2nsc(C)c2C#N)cc1`: 7.2%.
In the case of `COc1ccc(C2(O)CCN(C(=O)c3c(F)cccc3F)CC2)cc1`, the inhibition is 2.8%.
The same measure for `CCOc1ccc(C(O)C(CN2CCOCC2)c2ccccc2)cc1` (stereo unspecified): -4.1%.
Take `CCN(C(=S)NCc1ccccc1)c1cccc2ccccc12`: the inhibition was 6.3%.
Then `Nc1ccc(-n2cnc3cc([N+](=O)[O-])ccc32)cc1`, with 53.9% (active); and `COc1cccc(-c2nnc(NC(=O)Cc3cccs3)s2)c1`, with -3%.
Then `NC1=NC(=Nc2ccc(Br)cc2)c2ccccc21`, with -7.2%; and `Cc1ccc(-n2c(SCC(=O)N(C)C3CCS(=O)(=O)C3)nc3ccccc3c2=O)cc1` (stereo unspecified), with -4.5%.
Then `CCCNc1nc2c(c(=O)n(C)c(=O)n2C)n1Cc1ccc(F)cc1`, with 15.7%; and `O=c1cc2[nH]c3ccccc3c(=O)n2nc1-c1ccccc1`, with 63.9% (active); and `Cc1nn(CC(=O)Nc2nccs2)c(C)c1[N+](=O)[O-]`, with -3.9%.
For the molecule `O=C(O)CNC(=O)CC1S/C(=N/N=C2\CSC(=O)N2)NC1=O` (stereo unspecified), the inhibition is 59.9% (active).
Turning to `Nc1ccc(Cc2ccc(N)c(O)c2)cc1O`, the inhibition was 5.5%.
In the case of `CC(C)NC(=S)Nc1cccc2cnccc12`, the inhibition is -4.7%.
The same measure for `Cc1cccc(NC(=O)CC2S/C(=N/c3nccs3)N(C)C2=O)c1` (stereo unspecified): -1.9%.
As to `Cc1ccn2c(=O)cc(C)nc2c1`, the inhibition was 4.8%.
Then `CC(C)(C)c1ccc(C(=O)NNC(=S)NCC2CCCO2)cc1` (stereo unspecified), with -0.9%.
In the case of `Cc1cc(OCC(=O)NCc2ccncc2)ccc1Cl`, the inhibition was 1%.
Then `Cn1cc(CNCc2cnc3ccccn23)c(-c2ccc(Oc3ccccc3)cc2)n1`, with 4.9%; and `CCOC(=O)c1sc(NC(=O)CSc2n[nH]c(-c3ccncc3)n2)c(C#N)c1C`, with -4.9%; and `O=C1CC(Sc2ncn[nH]2)C(=O)N1c1ccccc1` (stereo unspecified), with 42.6%.
In the case of `O=C1OC(Nc2ccc3ncccc3c2)c2ccccc21` (stereo unspecified), the inhibition was 62.7% (active).
Consider `CC1OC(OCC2OC(Oc3c(-c4ccc(O)cc4)oc4cc(O)cc(O)c4c3=O)C(O)C(O)C2O)C(O)C(O)C1O` (stereo unspecified), for which the inhibition was 4.8%.
As for `O=c1cc(O)c2sc(Nc3ccc(F)c(Cl)c3)nc2[nH]1`, the inhibition was 41.4%.
Then `CC1CN(S(=O)(=O)c2cccs2)CC(C)O1` (stereo unspecified), with -2.4%; and `COc1ccc(NC(=O)c2ccc3nc[nH]c3c2)c(OC)c1`, with 8.4%; and `O=C(CCN1CCOCC1)c1ccccc1`, with -1.6%.
Then `O=c1[nH]c2cc3c(cc2cc1C(c1nnnn1CC1CCCO1)N1CCCC1)OCO3` (stereo unspecified), with -6.3%; and `Cc1ccc(C2=[N+]([O-])C3(CCCCC/C3=N\NC(N)=O)N(O)C2(C)C)o1` (stereo unspecified), with -4.7%.
The same measure for `O=C(CSc1ncnc2ccccc12)c1ccc2c(c1)OCCO2`: 9.1%; for `Cc1sc(NC(=S)NC(=O)c2ccco2)c(C(N)=O)c1C`: 50.4% (active); for `CC(C)=CC(=O)OCC(=O)Nc1ccc(Cl)cn1`: 7%.
With `CCOC(=O)N1CCN(C(=O)Cn2ccc3c(OC)cccc3c2=O)CC1`, the inhibition is 3.2%.
The same measure for `CC(=O)Nc1ccc(S(=O)(=O)c2ccc(C)cc2)cc1`: 10.7%; for `NC(=O)CNc1n[nH]c(=S)[nH]c1=O`: -27.7%; for `Cc1ccc(NC(=O)CN(C)C(=O)COc2cccc3cccnc23)cc1`: 73% (active).
The same measure for `COc1ccc(OC)c(C(C)NC(=O)c2ccco2)c1` (stereo unspecified): 7%; for `Cc1noc(C)c1CSc1nc2cc(S(=O)(=O)N3CCOCC3)ccc2o1`: 53.1% (active); for `O=S(=O)(Nc1cccnc1)c1ccc(Cl)c(C(F)(F)F)c1`: 6%.
Take `Cc1cc(N)n(-c2ccccc2C)n1`: the inhibition is 11.2%.
Consider `O=C(O)c1cccnc1SC1CC(=O)N(CCc2ccccc2)C1=O` (stereo unspecified), for which the inhibition is 3.4%.
The same measure for `CCOC(=O)C1CC(c2ccccc2)=NNC1=O` (stereo unspecified): -6.5%; for `Cc1ccc(N=c2sc(C)c(C)n2C)cc1`: -13%.
